Only some compounds are listed: those with a hit (about 17% of all), similar ones and a draw of the others.
HT1080NT lethal: kills 2HG-producing HT-1080-NT fibrosarcoma cells. HT-1080-NT fibrosarcoma viability, CellTiter-Glo ATP luminescence, 48 h. Potency, µM (series often up to 46.1 µM), without a hit: at the top dose activity, negative = less viability, usual class: cytotoxic. actives 1.6% (n = 360,000). AID 686970;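 also: NT is the 2HG producing partner of a matched IDH1 knockdown line; 0% = DMSO-treated cells and -100% = media-only wells without cells; nearly all actives have a fitted effect of over 55% in size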
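Toxicity toward the 2HG-producing NT line was scored as %Activity, normalised to DMSO and no-cell wells, from CellTiter-Glo luminescence after 48 hours' treatment.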
DT40 TDP1 no CPT: qHTS for Inhibitors of human tyrosyl-DNA phosphodiesterase 1 (TDP1): qHTS in cells in absence of CPT | DT40 Tdp1-/- hTDP1 cells, no CPT, ATP luminescence, 48 h | Potency, µM (titrated, usually from 46.2 µM), without a hit: top-dose activity change, negative = growth inhibition, usual class: inhibitors | actives 15% (n = 420,000) | AID 686978, 2013; also: % is scaled to controls: 0 for no effect and ±100 for the full control effect; nearly all actives have a fitted effect of over 55% in size
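No-CPT arm: Tdp1-/-;hTDP1 DT40 cells (400/well) plus compounds, incubated ≥48 hr at 37 °C. Readout CellTiter-Glo luminescence.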
TGFb SMAD3 inh: TGF-b pathway inhibition. Potency, µM (highest dose often 46.1 µM), for the others: at the highest dose activity, negative = inhibition, most hits filed as inhibitors. HepG2 CAGA-GFP TGF-b/SMAD3 reporter, GFP fluorescence, 18 h; TGF-beta stimulated, 500 pg/mL final. actives 1.2% (n = 410,000); also: % is scaled to controls: 0 for no effect and ±100 for the full control effect; nearly all actives have a fitted effect of over 65% in size
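TGF-beta reporter screen: HEPG2 CAGA-GFP, 1% FBS, 500 pg/mL TGF-beta final, 18 h; per-cell GFP summed per well; curves fitted and categorized by class.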
HT1080 IDH1KD tx: kills HT-1080 cells with IDH1 knockdown. HT-1080 IDH1 knockdown viability, ATP luminescence, 48 h. Potency, µM (doses to about 46.1 µM), for inactives: at the highest dose activity, negative = toxicity, hits mostly cytotoxic. actives 2% (n = 360,000);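 also: 0% = DMSO wells and -100% = cell-free medium wells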
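% activity derives from luminescence (CellTiter-Glo), normalised to DMSO and no-cell wells. HT-1080-IDH1KD cells, 750/well, had 48 h compound exposure at 37 °C.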
HepG2 viability: counter-screen for TGF-b inhibitors: cytotoxicity in HepG2 cells | HepG2 CAGA-GFP viability, ATP luminescence, 18 h | Potency, µM (titrated, usually from 46.1 µM), for the others: top-dose activity change, negative = cytotoxicity, actives largely listed as cytotoxic | actives 0.76% (n = 410,000)
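HepG2 CAGA-GFP cells (1000/well, DMEM with 1% FBS) received compound, then TGF-beta at 500 pg/mL final, and were incubated 18 hours at 37 degrees C. Viability was read by CellTiter-Glo luminescence. Media-only wells were set as complete cell-killing and DMSO as no toxicity.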
DT40 TDP1 CPT: growth inhibition of DT40 Tdp1-/-;hTDP1 cells with camptothecin (screen for TDP1 inhibitors); Potency, µM (titrated, usually from 46.2 µM), for the others: at the top dose activity change, negative = growth inhibition, actives largely listed as inhibitors; chicken DT40 Tdp1-/-;hTDP1 cells + 20 nM CPT, ATP luminescence, 48 h; actives 12% (n = 420,000); also: % is scaled to controls: 0 for no effect and ±100 for the full control effect; nearly all actives have a fitted effect of over 55% in size
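Chicken DT40 Tdp1-/- cells stably complemented with human TDP1 were seeded at 400 cells/well in medium containing 20 nM camptothecin, exposed to pin-transferred compounds, and grown at 37 °C for at least 48 hr. Viability was read as ATP luminescence.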
Active calls of the source: *; [ ] = dose if it differs, or a comment. Calls follow the shape of the dose curve; as a rule, active = well fitted curve in the direction sought with a large enough effect; inconclusive = small, poorly fitted or top-dose-only effect, or another doubt; inactive = no such curve, though single readings can be large; an effect the other way counts as inactive or inconclusive. Potency is read from the fitted curve at half-maximal effect.

Results for Cc1cc(C(=O)NCc2nnc3n2CCN(Cc2ccc(C)c(C)c2)CC3)c(C)o1 ?
DT40 TDP1 no CPT: -1.3%; DT40 TDP1 CPT: 10.3%[9.04 µM]

What do the screens show for `O=C(NC1CC2CCCC(C1)N2C(=O)Nc1ccc(Cl)c(C(F)(F)F)c1)C1CC1` (configuration not stated)?
HT1080NT lethal: -1.2%; DT40 TDP1 no CPT: 16.4µM*; TGFb SMAD3 inh: 1.6%; HT1080 IDH1KD tx: -11.6%; HepG2 viability: -35.1%; DT40 TDP1 CPT: inconclusive

How did Fc1ccc2[nH]c3c(NCc4ccccc4)ncnc3c2c1 do in these assays?
HT1080NT lethal: inconclusive; DT40 TDP1 no CPT: 5.17µM*; TGFb SMAD3 inh: inconclusive; HT1080 IDH1KD tx: inconclusive; HepG2 viability: -31.9%; DT40 TDP1 CPT: 5.17µM*

How did Cc1ccccc1C(=O)Nc1ccc2c(C#N)c3nc4ccccc4nc3n2c1 do in these assays?
HT1080NT lethal: 2.0%; DT40 TDP1 no CPT: 20.6µM*; TGFb SMAD3 inh: 6.4%; HT1080 IDH1KD tx: 4.2%; HepG2 viability: -3.9%; DT40 TDP1 CPT: 20.6µM*

Results for COc1ccc(NC(=O)CSc2ccc3nc(-c4ccccc4)cn3n2)cc1OC ?
DT40 TDP1 no CPT: -21.7%; TGFb SMAD3 inh: 9.1%; HepG2 viability: -3.5%; DT40 TDP1 CPT: -20.5%

How did Cn1nnnc1SCC(=O)Nc1cc(C(=O)O)cc(C(=O)O)c1 do in these assays?
HT1080NT lethal: 1.5%; DT40 TDP1 no CPT: 1.7%; TGFb SMAD3 inh: -2.6%; HT1080 IDH1KD tx: 1.5%; HepG2 viability: 5.1%; DT40 TDP1 CPT: -18.1%

How did COc1ccc2oc(-c3ccc(O)cc3)cc(=O)c2c1 do in these assays?
DT40 TDP1 no CPT: 26.6µM*; DT40 TDP1 CPT: inconclusive

Results for CCN1CCCc2cc(CN(CCN3CCOCC3)C(=S)Nc3cccc(OC)c3)ccc21 ?
HT1080NT lethal: 0.7%; DT40 TDP1 no CPT: 20.6µM*; TGFb SMAD3 inh: inconclusive; HT1080 IDH1KD tx: -6.6%; HepG2 viability: -48.4%; DT40 TDP1 CPT: inconclusive

What do the screens show for `COc1ccc(CN2CCNC(=O)C2CC(=O)N(C)CCC2CCOCC2)c(OC)c1` (configuration not stated)?
HT1080NT lethal: 3.7%; DT40 TDP1 no CPT: 17.4%; TGFb SMAD3 inh: -3.6%; HT1080 IDH1KD tx: 15.4%; HepG2 viability: 4.3%; DT40 TDP1 CPT: -1.7%

Results for CC1=Nc2cccc3cccc(c23)N1 ?
HT1080NT lethal: -11.8%; DT40 TDP1 no CPT: 23.1µM*; TGFb SMAD3 inh: -5.2%; HT1080 IDH1KD tx: -12.0%; HepG2 viability: -15.3%; DT40 TDP1 CPT: inconclusive

Results for CC(C)c1c(O)ccc2c1CC[C@H]1C(C)(C)CCC[C@]21C ?
HT1080NT lethal: inconclusive; DT40 TDP1 no CPT: inconclusive; TGFb SMAD3 inh: inconclusive; HT1080 IDH1KD tx: inconclusive; HepG2 viability: -99.9%; DT40 TDP1 CPT: 13µM*

What do the screens show for `CC(=O)Oc1cc2oc(=O)c3c(c2cc1Cl)CCC3`?
HT1080NT lethal: inconclusive; DT40 TDP1 no CPT: -4.9%; TGFb SMAD3 inh: -9.8%; HT1080 IDH1KD tx: 8.2%; HepG2 viability: 3.9%; DT40 TDP1 CPT: -2.2%

Assay outcomes from PubChem.
